Measurements reported in PubChem BioAssay (Tox21).
“And” between values parts separate entries of the source, which are not always exact repeats. Equal entries are not always repeated. Results filed as inconclusive are left out. Where a call stands in place of a potency, no number is given. The source made the active and inactive calls. Unless noted, the call rests on the fitted dose curve; in most records, active means well fitted curve in the direction sought with a large enough effect in the repeat runs; inconclusive means weak or mixed curves; inactive means no such curve, though single readings can be large; an effect the other way counts as inactive or inconclusive.

What was measured:
[1] = qHTS assay to identify small molecule antagonists of the estrogen receptor alpha (ER-alpha) signaling pathway using the BG1 cell line in the presence of 0.1 nM 17-beta-estradiol - cell viability counter screen (AID 1259241); further: nearly all actives have a fitted effect of over 40% in size; further: potency means the concentration at half of the fitted maximal effect
In short: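 CellTiter-Fluor read (30 min, 37C) on ER-alpha/ERE-luc VM7Luc4E2 cells; 22 hr compound treatment; agonist 0.1 nM E2 final; same-well multiplex.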

[2] = qHTS assay to identify small molecule antagonists of the androgen receptor (AR) signaling pathway using the MDA cell line in the presence of 0.5 nM R1881 - cell viability counter screen (AID 1259242); further: nearly all actives have a fitted effect of over 45% in size; further: potency means the concentration at half of the fitted maximal effect
In short: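 qHTS format. MDA-kb2 (MMTV-luc, AR/GR responsive) + cpd + 0.5 nM R1881 final, 16 hr 37C/0% CO2 → CellTiter-Fluor 30 min → fluorescence intensity.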

[3] = molecular target: Estrogen receptor (Homo sapiens) (UniProt P03372); assay: qHTS assay to identify small molecule antagonists of the estrogen receptor alpha (ER-alpha) signaling pathway using the BG1 cell line in the presence of 0.1 nM 17-beta-estradiol (AID 1259244); further: nearly all actives have a fitted effect of over 50% in size; further: potency means the concentration at half of the fitted maximal effect
In short: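 Reporter is a stably transfected luciferase under four estrogen responsive elements in VM7Luc4E2 cells expressing native full-length ER-alpha; inhibition of 0.1 nM (final) 17beta-estradiol-driven signal over 22 h is read by luminescence.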

[4] = qHTS assay to identify small molecule HDAC inhibitors (AID 1259364);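 further: wild-type HCT-116 cells with endogenous class I/II HDAC activity; top concentration of the series differs between compounds; nearly all actives have a fitted effect of over 45% in size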
In short: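 Quantitative high-throughput format: overnight-seeded HCT-116 cells got compounds for 2 hr at 37C; HDAC-Glo I/II reagent added, 30 min RT, luminescence measured.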

[5] = qHTS assay to identify small molecule HDAC inhibitors - cell viability counter screen (AID 1259365); further: nearly all actives have a fitted effect of over 50% in size; further: potency means the concentration at half of the fitted maximal effect
In short: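 To flag cytotoxic hits, 1,500 wild-type HCT-116 cells per well, plated the day before, receive test compounds for 2hr at 37 C before CellTiter-Glo reagent and a luminescence read.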

[6] = qHTS assay to identify small molecule agonists of the sonic hedgehog signaling (Shh) pathway - cell viability counter screen (AID 1259366); further: nearly all actives have a fitted effect of over 50% in size; further: potency means the concentration at half of the fitted maximal effect
In short: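 Fluorescence from CellTiter-Fluor reports live cells in this counter screen. NIH/3T3-derived Gli1-Luc reporter cells receive test compounds for 24hr at 37C; reagent goes in at 23hr.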

[7] = qHTS assay to identify small molecule antagonists of the sonic hedgehog signaling (Shh) pathway - cell viability counter screen (AID 1259367); further: nearly all actives have a fitted effect of over 55% in size; further: potency means the concentration at half of the fitted maximal effect
In short: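 Conditioned medium drove Shh signaling in 3T3 Gli1-Luc cells exposed to compounds at 37C and 5% CO2. Viability was determined from CellTiter-Fluor fluorescence, with reagent incubated 1 hr after 23 hr of treatment.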

[8] = qHTS assay to identify small molecule agonists of the sonic hedgehog signaling (Shh) pathway (AID 1259368; calls by dose curve;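 further: NIH/3T3-derived 3T3Gli1-Luc cells carrying a stable Gli1-driven firefly luciferase reporter; series mostly up to about 92 µM; nearly all actives have a fitted effect of over 15% in size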)
In short: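 Quantitative high-throughput format using a Gli1-driven firefly luciferase reporter line derived from NIH/3T3 cells. After a 24 hr compound treatment at 37 C and 5% CO2, luminescence reported Gli1 response element activity.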

[9] = qHTS assay to identify small molecule antagonists of the sonic hedgehog signaling (Shh) pathway (AID 1259369; calls by dose curve; further: nearly all actives have a fitted effect of over 45% in size; further: potency means the concentration at half of the fitted maximal effect)
In short: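 Stable Gli1-Luc reporter NIH/3T3 clone; quantitative HTS in stimulated mode with conditioned medium. Luminescence measured after 24hr compound treatment at 37 C.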

[10] = molecular target: Estrogen receptor beta (Homo sapiens) (UniProt Q92731); assay: qHTS assay to identify small molecule agonists of the estrogen receptor beta (ER-beta) signaling pathway (AID 1259377; active means well fitted activation curve with a large enough effect in the signal ratio in the repeat runs, not every such curve was filed as active; the % refers to the signal ratio)
In short: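 Screening used GripTite ER-beta-UAS-bla cells held in 2% charcoal-stripped FBS medium. After overnight (16 hr) compound incubation at 37C, beta-lactamase activity was detected with a FRET substrate by fluorescence.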

[11] = molecular target: Estrogen receptor beta (Homo sapiens) (UniProt Q92731); assay: qHTS assay to identify small molecule antagonists of the estrogen receptor beta (ER-beta) signaling pathway (AID 1259378; active means well fitted inhibition curve with a large enough effect in the signal ratio in the repeat runs, not every such curve was filed as active; the % refers to the signal ratio)
In short: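 ER-beta-UAS-bla HEK293T (GripTite) cells in 2% charcoal-stripped FBS medium were preincubated 6 hr at 37C, dosed with compound, then stimulated with 1 nM E2 (final) for 16 hr; beta-lactamase reporter read by B/G FRET fluorescence after 2 hr substrate loading.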

[12] = qHTS assay to identify small molecule agonists of the androgen receptor (AR) signaling pathway in the presence of an antagonist - cell viability counter screen (AID 1259379); further: nearly all actives have a fitted effect of over 25% in size; further: potency means the concentration at half of the fitted maximal effect
In short: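 Nilutamide-containing (3.0uM final) MDA-kb2 cultures, 3,000 cells/well, were treated with compounds across 15 concentrations. After 16 hr at 37C with no CO2, cell viability was determined by CellTiter-Fluor fluorescence in the luciferase assay wells.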

[13] = qHTS assay to identify small molecule agonists of the estrogen receptor beta (ER-beta) signaling pathway - cell viability counter screen (AID 1259380); further: nearly all actives have a fitted effect of over 30% in size; further: potency means the concentration at half of the fitted maximal effect
In short: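 Steps: plate ER-beta-UAS-bla HEK293T cells, rest 6 hr; add compounds in DMSO; incubate 16 hr at 37C, 5% CO2; add FRET substrate 2 hr; add CellTiter-Glo, wait 30 min at room temperature; read luminescence.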

[14] = qHTS assay to identify small molecule antagonists of the estrogen receptor beta (ER-beta) signaling pathway - cell viability counter screen (AID 1259382); further: nearly all actives have a fitted effect of over 55% in size; further: potency means the concentration at half of the fitted maximal effect
In short: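 Viability is scored by CellTiter-Glo luminescence (30 min, room temperature) in ER-beta-UAS-bla HEK293T wells already read for reporter fluorescence. Compound exposure lasts 16 hr at 37C alongside 1nM 17-beta-estradiol in charcoal-stripped serum medium.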

[15] = molecular target: Estrogen receptor (Homo sapiens) (UniProt P03372); assay: qHTS assay to identify small molecule agonists of the estrogen receptor alpha (ER-alpha) signaling pathway in the presence of an antagonist (AID 1259383; calls by dose curve; further: nearly all actives have a fitted effect of over 15% in size; further: potency means the concentration at half of the fitted maximal effect; on activation: top concentration of the series differs between compounds)
In short: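 Readout was ERE-driven luciferase luminescence in VM7Luc4E2 cells, which express full-length ER-alpha endogenously. Compounds were tested at 15 concentrations for 22hr alongside 10.0nM ICI-182,780 (final concentration).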

[16] = qHTS assay to identify small molecule phospholipidosis (PLD) inducers (AID 1259344; active means well fitted curve in the direction sought with a large enough effect; an effect the other way counts as inactive or inconclusive)
In short: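 After 4 h attachment on collagen I, HepG2 cells were dosed with compound alongside LipidTOX Red, kept 24 h at 37 C, fixed, and imaged for lamellar phospholipid pits.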

[17] = molecular target: Thyrotropin receptor (Homo sapiens) (UniProt P16473); assay: qHTS assay to identify small molecule antagonists of the thyroid stimulating hormone receptor (TSHR) signaling pathway (AID 1259385; calls by dose curve; further: nearly all actives have a fitted effect of over 20% in size; further: potency means the concentration at half of the fitted maximal effect)
In short: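 TSHR-HEK293 cells were plated and held 18 h at 37C/5% CO2, then given compound plus Ro20-1724 and stimulated with TSH at 1.5 ng/mL final. After 30 min at room temperature, cAMP was detected with cAMP-d2/anti-cAMP-cryptate (1 h) by fluorescence.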

[18] = qHTS assay to identify small molecule agonists or antagonists of the thyroid stimulating hormone receptor (TSHR) signaling pathway - wild type cell line counter screen (AID 1259384; calls by dose curve)
In short: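 Wild-type HEK293 cells were plated 18 h at 37 C/5% CO2, pin-dosed with compound plus Ro20-1724 medium, held 30 min at room temperature, then given cAMP-d2 and anti-cAMP-cryptate; fluorescence was read after 1 h. Fifteen concentrations, triplicate.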

[19] = molecular target: Androgen receptor (Homo sapiens) (UniProt P10275); assay: qHTS assay to identify small molecule antagonists of the androgen receptor (AR) signaling pathway using the MDA cell line in the presence of 0.5 nM R1881 (AID 1259243); further: nearly all actives have a fitted effect of over 50% in size; further: potency means the concentration at half of the fitted maximal effect
In short: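 Antagonist mode quantitative HTS in MDA-kb2 MMTV-luciferase cells, agonist R1881 at 0.5 nM final, 16 hr exposure at 37C and 0% CO2, luminescent detection.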

[20] = molecular target: Androgen receptor (Homo sapiens) (UniProt P10275); assay: qHTS assay to identify small molecule agonists of the androgen receptor (AR) signaling pathway in the presence of an antagonist (AID 1259381; calls by dose curve; further: nearly all actives have a fitted effect of over 15% in size)
In short: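 Reporter-gene luminescence from MDA-kb2 cells exposed 16hr at 37C (0% CO2) to 15-point compound titrations with 3.0uM final nilutamide as AR antagonist.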

Sequence of Estrogen receptor beta (Homo sapiens) (Q92731 whole entry, looked up): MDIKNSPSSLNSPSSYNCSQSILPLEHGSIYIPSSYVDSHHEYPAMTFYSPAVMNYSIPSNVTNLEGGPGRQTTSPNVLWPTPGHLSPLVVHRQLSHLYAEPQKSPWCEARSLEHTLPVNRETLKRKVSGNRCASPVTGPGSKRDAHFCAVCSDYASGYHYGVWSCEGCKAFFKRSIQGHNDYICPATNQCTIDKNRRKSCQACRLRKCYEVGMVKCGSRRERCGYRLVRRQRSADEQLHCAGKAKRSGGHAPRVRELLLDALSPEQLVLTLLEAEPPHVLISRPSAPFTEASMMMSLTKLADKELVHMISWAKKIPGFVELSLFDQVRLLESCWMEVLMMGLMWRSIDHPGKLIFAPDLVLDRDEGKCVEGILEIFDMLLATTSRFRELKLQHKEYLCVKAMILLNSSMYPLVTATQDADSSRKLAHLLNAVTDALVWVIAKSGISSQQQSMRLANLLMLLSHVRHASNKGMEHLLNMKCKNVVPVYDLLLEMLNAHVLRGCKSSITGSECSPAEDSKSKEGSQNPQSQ
Sequence of Androgen receptor (Homo sapiens) (P10275 whole entry, looked up): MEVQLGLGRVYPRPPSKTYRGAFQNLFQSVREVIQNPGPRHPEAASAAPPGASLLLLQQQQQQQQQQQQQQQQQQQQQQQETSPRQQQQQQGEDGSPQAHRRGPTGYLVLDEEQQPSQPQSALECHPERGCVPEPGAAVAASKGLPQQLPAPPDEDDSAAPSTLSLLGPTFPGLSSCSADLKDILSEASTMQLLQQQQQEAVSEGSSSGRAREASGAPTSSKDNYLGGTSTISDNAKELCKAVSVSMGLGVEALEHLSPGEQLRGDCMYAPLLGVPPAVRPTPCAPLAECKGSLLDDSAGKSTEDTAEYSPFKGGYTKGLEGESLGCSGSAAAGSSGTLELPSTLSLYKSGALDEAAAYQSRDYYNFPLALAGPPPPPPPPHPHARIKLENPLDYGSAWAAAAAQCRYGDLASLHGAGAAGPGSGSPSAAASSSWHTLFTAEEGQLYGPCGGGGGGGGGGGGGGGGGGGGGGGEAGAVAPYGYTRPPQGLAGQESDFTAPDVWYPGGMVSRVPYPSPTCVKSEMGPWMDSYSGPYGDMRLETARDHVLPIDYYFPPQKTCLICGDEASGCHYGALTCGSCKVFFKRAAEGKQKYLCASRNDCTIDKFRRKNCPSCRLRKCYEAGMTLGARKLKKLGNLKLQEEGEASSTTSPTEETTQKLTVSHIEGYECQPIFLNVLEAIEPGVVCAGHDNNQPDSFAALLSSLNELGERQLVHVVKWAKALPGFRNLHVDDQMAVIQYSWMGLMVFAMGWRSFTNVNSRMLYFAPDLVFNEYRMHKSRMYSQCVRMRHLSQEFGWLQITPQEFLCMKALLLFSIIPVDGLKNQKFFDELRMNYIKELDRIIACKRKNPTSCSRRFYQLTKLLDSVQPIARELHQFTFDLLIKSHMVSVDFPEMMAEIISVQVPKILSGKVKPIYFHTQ
Sequence of Thyrotropin receptor (Homo sapiens) (P16473 whole entry, looked up): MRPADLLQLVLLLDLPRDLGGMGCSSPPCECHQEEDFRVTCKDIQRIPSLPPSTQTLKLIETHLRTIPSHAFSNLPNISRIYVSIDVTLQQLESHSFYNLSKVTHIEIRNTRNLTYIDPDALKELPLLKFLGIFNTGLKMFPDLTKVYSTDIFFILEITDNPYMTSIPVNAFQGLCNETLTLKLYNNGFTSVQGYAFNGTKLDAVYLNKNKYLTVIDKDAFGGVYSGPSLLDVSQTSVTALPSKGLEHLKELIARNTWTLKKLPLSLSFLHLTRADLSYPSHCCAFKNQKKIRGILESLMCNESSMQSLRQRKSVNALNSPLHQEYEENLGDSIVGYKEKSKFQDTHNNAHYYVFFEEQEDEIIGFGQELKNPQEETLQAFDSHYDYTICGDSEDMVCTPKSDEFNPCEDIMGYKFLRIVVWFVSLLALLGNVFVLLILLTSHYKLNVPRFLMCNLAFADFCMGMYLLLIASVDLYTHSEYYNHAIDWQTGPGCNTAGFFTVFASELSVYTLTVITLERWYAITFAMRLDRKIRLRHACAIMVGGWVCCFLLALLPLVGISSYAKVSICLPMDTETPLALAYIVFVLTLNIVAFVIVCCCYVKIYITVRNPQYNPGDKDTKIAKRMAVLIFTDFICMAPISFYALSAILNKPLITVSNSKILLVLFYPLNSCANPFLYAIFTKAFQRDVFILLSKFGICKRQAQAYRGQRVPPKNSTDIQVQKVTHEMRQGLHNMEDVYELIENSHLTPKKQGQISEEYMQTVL
Sequence of Estrogen receptor (Homo sapiens) (P03372 whole entry, looked up): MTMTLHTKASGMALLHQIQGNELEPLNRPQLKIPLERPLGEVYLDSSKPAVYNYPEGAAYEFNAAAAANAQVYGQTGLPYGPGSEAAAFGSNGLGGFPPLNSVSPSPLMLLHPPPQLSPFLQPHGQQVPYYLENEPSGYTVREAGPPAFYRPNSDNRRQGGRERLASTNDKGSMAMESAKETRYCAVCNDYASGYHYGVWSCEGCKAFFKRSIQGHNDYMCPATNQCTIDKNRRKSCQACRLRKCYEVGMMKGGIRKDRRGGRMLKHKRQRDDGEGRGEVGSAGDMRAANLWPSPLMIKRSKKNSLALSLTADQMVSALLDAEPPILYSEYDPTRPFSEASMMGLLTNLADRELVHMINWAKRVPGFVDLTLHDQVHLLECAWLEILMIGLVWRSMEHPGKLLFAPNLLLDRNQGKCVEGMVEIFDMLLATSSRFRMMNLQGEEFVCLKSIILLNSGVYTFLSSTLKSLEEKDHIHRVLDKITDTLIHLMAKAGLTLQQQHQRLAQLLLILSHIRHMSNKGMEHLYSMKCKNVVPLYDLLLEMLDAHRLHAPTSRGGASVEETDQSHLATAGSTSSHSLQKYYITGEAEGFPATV

SMILES | Potency [1] | Potency [2] | Potency [3] | Potency [4] | Potency [5] | Potency [6] | Potency [7] | Potency [8] | Potency [9] | Potency [10] | Potency [11] | Potency [12] | Potency [13] | Potency [14] | Potency [15] | Potency [16] | Potency [17] | outcome [18] | Potency [19] | Potency [20]
CCCCCCCC(=O)[O-].CCCCCCCC(=O)[O-].[Zn+2] | inactive | inactive | inactive | inactive | inactive | inactive | inactive | inactive | inactive | inactive | inactive | inactive | inactive | inactive | inactive | – | – | – | – | –
Cc1onc(-c2ccccc2Cl)c1C(=O)N[C@@H]1C(=O)N2[C@@H]1SC(C)(C)[C@@H]2C(=O)O | inactive | inactive | inactive | inactive | inactive | inactive | inactive | inactive | inactive | inactive | inactive | inactive | inactive | inactive | inactive | inactive | inactive | – | – | –
Oc1c(Cl)cc(Cl)c2cccnc12 | inactive | inactive | 18.8 µM (active) | inactive | inactive | 4.22 µM (active) | – | inactive | – | – | – | – | 4.73 µM (active) | 11.9 µM (active) | inactive | inactive | inactive | inactive | – | –
C=C(C)C(=O)OCC[N+](C)(C)C | inactive | inactive | – | inactive | inactive | inactive | – | inactive | inactive | inactive | inactive | – | inactive | inactive | – | – | – | inactive | 30.5 µM (active) | inactive
CCCCC(CC)COP(=O)(O)OCC(CC)CCCC (centres undefined) | inactive | inactive | inactive | inactive | inactive | inactive | inactive | inactive | inactive | – | – | inactive | 68.7 µM (active) and 7.7 µM (active) | 68.7 µM (active) and 68.6 µM (active) | inactive | – | – | – | – | –
NC(=O)NS(=O)(=O)c1ccc(N)cc1 | inactive | inactive | inactive | inactive | – | inactive | inactive | inactive | inactive | inactive | inactive | inactive | inactive | inactive | inactive | inactive | inactive | inactive | – | –
CCCN(CCC)C(=O)C(CCC(=O)OCCCN1CCN(CCOC(=O)Cc2c(C)n(C(=O)c3ccc(Cl)cc3)c3ccc(OC)cc23)CC1)NC(=O)c1ccccc1 (centres undefined) | 13.3 µM (active) | inactive | inactive | inactive | inactive | 11.9 µM (active) | 10.6 µM (active) | inactive | 9.44 µM (active) | – | – | inactive | 10.6 µM (active) | 13.3 µM (active) | 11.9 µM (active) | – | – | inactive | – | inactive
CN(C)[C@@H]1C(=O)C(C(N)=O)=C(O)[C@@]2(O)C(=O)C3=C(O)c4c(O)cccc4C[C@H]3C[C@@H]12 | inactive | inactive | inactive | inactive | inactive | inactive | inactive | inactive | inactive | – | – | inactive | inactive | inactive | inactive | – | inactive | inactive | – | –
O=C1CCCCCN1SSN1CCCCCC1=O | inactive | inactive | inactive | inactive | inactive | 19.3 µM (active) | 54.5 µM (active) | inactive | 9.69 µM (active) | inactive | – | inactive | inactive | inactive | inactive | – | inactive | – | – | –
CCCC(c1cc(C(C)(C)C)c(O)cc1C)c1cc(C(C)(C)C)c(O)cc1C | 61.9 µM (active) | 49.2 µM (active) | 27.6 µM (active) | inactive | 49.2 µM (active) | 22 µM (active) | 17.4 µM (active) | inactive | 13.9 µM (active) | – | – | 31 µM (active) | 12.3 µM (active) | 13.9 µM (active) | inactive | – | – | inactive | – | –
CC(=O)SC[C@@H](Cc1ccccc1)C(=O)NCC(=O)OCc1ccccc1 | inactive | inactive | inactive | inactive | inactive | inactive | inactive | inactive | inactive | inactive | inactive | inactive | inactive | inactive | inactive | inactive | 23.7 µM (active) | inactive | – | –
CCCCCCCCCCC=O | inactive | inactive | – | inactive | inactive | inactive | – | inactive | inactive | – | – | inactive | inactive | inactive | – | – | inactive | inactive | inactive | inactive
Cn1cc(C(=O)[C@@H]2CCc3nc[nH]c3C2)c2ccccc21 | inactive | inactive | inactive | inactive | – | inactive | – | inactive | 15 µM (active) | inactive | inactive | inactive | – | inactive | – | inactive | inactive | inactive | – | –
Cc1cccc(N(C)C(=S)Oc2ccc3c(c2)C2CCC3C2)c1 (centres undefined) | inactive | inactive | inactive | inactive | inactive | inactive | inactive | inactive | inactive | inactive | inactive | inactive | inactive | inactive | inactive | – | – | inactive | – | –
O=C(NO)C1(NS(=O)(=O)c2ccc(Oc3ccc(F)cc3)cc2)CCOCC1 | inactive | inactive | 61.1 µM (active) | inactive | inactive | inactive | inactive | inactive | inactive | inactive | – | – | inactive | inactive | inactive | – | inactive | – | – | –
